Compound activity: PubChem BioAssay, National Center for Advancing Translational Sciences (NCATS)
VACV Venus inh – vaccinia inhibition (Venus reporter); Vaccinia virus Venus reporter expression, fluorescence; Potency, µM (series often up to 36.5 µM), for the others: at the highest dose activity change, negative = inhibition, actives largely listed as inhibitors; 330,000 tested, 0.46% active; AID 720580; calls by dose curve; tested in A549 cells; note: nearly all actives have a fitted effect of over 30% in size
Marburg entry inh – Marburg virus entry inhibition. Potency, µM (doses to about 37.8 µM), for inactives: at the top dose activity change, negative = inhibition, actives largely listed as inhibitors. 300,000 tested, 1.8% active. Marburg virus pseudotyped entry inhibition, cell reporter; calls by dose curve; tested in HEK293 cells
Lassa entry inh – Lassa virus entry inhibition. Lassa virus pseudotype entry inhibition, cell reporter. Potency, µM (top dose mostly 37.9 µM), for the others: at the highest dose activity change, negative = inhibition, actives largely listed as inhibitors. 300,000 tested, 1.2% active. AID 540256; calls by dose curve; tested in HEK293 cells; note: nearly all actives have a fitted effect of over 50% in size
HCV inh – blocks hepatitis C virus; Huh7.5.1 HCVcc-Cre infection, luciferase reporter, 44 h; Potency, µM (highest dose often 41.8 µM), without a hit: at the highest dose activity change, negative = inhibition, most hits filed as inhibitors; 340,000 tested, 3.4% active; AID 651820; active = well fitted inhibition curve with a large enough effect; inconclusive = small, poorly fitted or top-dose-only effect, or another doubt; inactive = no such curve, though single readings can be large or run the other way
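Infectious HCV cell culture screen: compound-treated cells (1,000/well, pre-plated 4 h) are infected with HCVcc-Cre at roughly 0.5 moi and grown 44 h. Infection is quantified by luciferase signal after 15 min substrate incubation at room temperature.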
Vaccinia mCherry – inhibitors of vaccinia virus infection (mCherry reporter signal) | Vaccinia virus mCherry reporter infection, fluorescence | Potency, µM (top dose mostly 36.5 µM), inactives show at the highest dose activity change, negative = inhibition, hits mostly inhibitors | 310,000 tested, 0.63% active | AID 720579; calls by dose curve; tested in A549 cells; note: nearly all actives have a fitted effect of over 35% in size
FMDV antiviral – antivirals against foot and mouth disease virus. FMDV antiviral cell-based qHTS. AID 1159524. Potency, µM (top dose mostly 57.9 µM), for inactives: at the highest dose activity change, negative = inhibition, most hits filed as inhibitors. 410,000 tested, 1.2% active; calls by dose curve; tested in HEK293T cells; note: read-out not given here; nearly all actives have a fitted effect of over 45% in size
* hit, by the source's call; i = inactive; ? = inconclusive; · = no result given; ! = not confirmed by another sample; [ ] = another dose, or the depositor's remark. A selection: hits, their analogues and other compounds. The true share with any hit is near 5.3%. % is set by controls: 0 for no effect and ±100 for the full control effect; potency is the fitted concentration of half-maximal effect.

SMILES	VACV Venus inh	Marburg entry inh	Lassa entry inh	HCV inh	Vaccinia mCherry	FMDV antiviral
COc1cc(NC(=S)NCCC(c2ccccc2)c2ccccc2)cc(OC)c1	52%	?	?	22µM*	-14%	-5%
Cn1c2c(c(=O)n(C)c1=O)C(C(F)(F)F)(C(F)(F)F)N=C(c1ccccc1Cl)N2	·	?	5%	9%	·	?
Cc1nn(Cc2ccc(Cl)c(Cl)c2)c(C)c1NC(=O)c1sc2ccccc2c1Cl	-36%	-3%[46.1 µM]	?	22µM*	?	32µM*
Cc1cnc(NC(=O)c2cccc(S(=O)(=O)N3CC(C)OC(C)C3)c2)s1 (centres undefined)	·	·	·	11µM*	·	?
COc1cc(OC)c(/C=C/c2ccc3ccccc3[n+]2C)c(OC)c1	-27%	·	·	·	?	·
Cc1ccc(Cn2ncc3c(N4CCN(c5ccccc5C)CC4)ncnc32)cc1	?	?	?	?	·	18µM*
CCC(CC)C(=O)c1c[nH]c(C(=O)NCc2ccco2)c1	·	-7%	?	6%	·	17%
COc1ccc(CCNC(=O)c2ccc(CS(=O)(=O)c3ccc(Cl)cc3)o2)cc1OC	·	15µM*	26µM*	13µM*	·	16µM*
CCCCOc1ccc(C(=O)NNC(=O)c2cnccn2)cc1OC	?	?	?	13µM*	?	-7%
Cc1ccc2c(c1)cc1c(=O)n(CC(=O)NCc3ccco3)nc(C)n12	-4%	?	·	·	-10%	2%
Cc1sc2ncnc(SCC(=O)N3c4ccccc4Sc4ccc(Cl)cc43)c2c1C	-7%	?	0%	9%	-18%	-20%
COc1cc(-c2nc(-c3ccccc3)c(-c3cc([N+](=O)[O-])ccc3C)[nH]2)cc(OC)c1OC	?	?	?	13µM*	·	-25%
NC(=O)CSc1ncc2c(n1)-c1ccccc1N(Cc1ccc(F)cc1)S2(=O)=O	16%	·	-3%[46.1 µM]	·	7%	-6%
CC(C)OC(=O)c1ccc(NC(=O)CSc2nc3ncccc3[nH]2)cc1	·	·	·	11µM*	·	?
Cc1cc(N)n2nc(-c3ccccc3)cc2n1	-11%	8.9µM*	?	-1%	?	-28%
O=C(N/N=C/c1sc(N2CCOCC2)nc1-c1ccccc1)c1cccc(S(=O)(=O)N2CCOCC2)c1	·	·	·	?	·	-20%
COC(=O)C1CCCCN1Cc1ccc2c(c1)CN(C(=O)c1ccc(C)s1)CCO2 (centres undefined)	4%	·	·	·	-5%	0%
COc1ccc(-c2nc3cc(C)c(Br)c(C)n3c2Cc2ccsc2)cc1OC	-5%	·	·	·	-3%	-10%
Cc1nc2cc(NC(=O)c3ccc(Br)s3)ccc2s1	·	·	·	11µM*	·	-35%
COc1ccc(CCNC(=O)COc2ccc(N(C)S(=O)(=O)c3ccc(Cl)cc3)cc2)cc1	?	?	?	7.1µM*	?	?
Cc1ccc(C(=O)Nc2ccc(S(=O)(=O)N3CCOCC3)cc2)cc1	-22%	?	-29%	-5%	-22%	-15%
COCCn1c(=O)c(-c2ccc(F)cc2)nc2cncnc21	·	·	·	·	·	-10%
CCN(c1ccccc1)S(=O)(=O)c1ccc(Cl)nc1	-16%	3%[46.1 µM]	-10%	2%	-12%	-10%
Cc1ccc(C(=O)N(Cc2cc3cc4c(cc3nc2N2CCOCC2)CCC4)CC2CCCO2)s1 (centres undefined)	-4%	·	·	·	-6%	14%
CCOC(=O)c1c(NC(=O)c2cccnc2)sc(C)c1C	0%	-17%	-12%	10µM*	-9%	·
SMILES	VACV Venus inh	Marburg entry inh	Lassa entry inh	HCV inh	Vaccinia mCherry	FMDV antiviral
CCOC(=O)Nc1ccc(/C=C/c2ccnc3ccccc23)cc1	?	·	·	·	-17%	·
COc1ccc(C(C)NCCC(c2ccc(OC(C)C)cc2)c2ccccc2OC)cc1 (centres undefined)	11µM*	?	-26%[46.1 µM]	10µM*	?	-24%
Cc1c(Cc2ccccc2)c(=O)oc2cc(O)cc(O)c12	-19%	-9%[46.1 µM]	-4%[46.1 µM]	-12%	i	9%
O=C(Nc1ccc(Cl)cc1)N1CCCN(Cc2ccccc2F)C1	·	?	-27%	10µM*	·	-18%
CCOc1ccc(CN2C(=O)c3ccccc3Sc3ccc(C(=O)NCc4ccc(C)cc4)cc32)cc1	-19%	10µM*	?	·	-20%	-6%
CC(C)Oc1ccc(CNC(=O)CCCn2c(=O)c3cccn3c3cccnc32)cc1	-12%	·	9%[46.1 µM]	·	-17%	-1%
O=C(CCn1c(=O)c2cccn2c2ccc(F)cc21)NCCc1ccccc1	-2%	·	7%[46.1 µM]	10µM*	9%	-18%
Cn1c(=O)c([N+](=O)[O-])c(Cl)c2ccccc21	-4%	?	?	7.9µM*	-14%	14µM*
Cc1ccc(-n2c(-c3ccco3)nc3c(cnn3-c3ccccc3C)c2=O)cc1	-9%	-7%[46.1 µM]	?	9%	-8%	?
CCCOCc1cc(CN2CCN(c3ccccc3OC)CC2)c(O)c2ncccc12	?	?	?	·	?	-26%
Cc1ccc(N2C(=O)CS(=O)(=O)C23C(=O)N(Cc2ccccc2F)c2ccccc23)cc1Cl (centres undefined)	6%	?	?	·	7%	0%
O=C(Nc1cccc(C(F)(F)F)c1)c1csc([C@@H]2O[C@H](CO)[C@H](O)[C@H](O)[C@H]2O)n1	19%	·	·	·	15%	-17%
CC(C)(C)c1ccc(C(=O)NCCOc2ccccc2F)cc1	-19%	?	?	-3%	-12%	35µM*
CC(=O)c1c(O)c(C)c(O)c2c1OC1=Cc3c(c(C)nn3-c3ccccc3)C(=O)C12C (centres undefined)	-13%	·	·	·	-22%	?
O=C1NC(=O)N(Cc2ccc(F)cc2)C(=O)/C1=C/c1cccs1	-2%	-22%	-4%	2%	i	32µM*
CCn1ncc(Br)c1C(=O)Nc1ccc(C(C)C)cc1	-16%	13µM*	-13%[46.1 µM]	?	-8%	8%
O=c1c(-c2ccc(Cl)cc2)nc2cnc(Nc3ccccc3)nc2n1C[C@H]1CCCO1	·	·	·	·	·	-8%
CN(C)c1ccc(CCc2ccnc3ccccc23)cc1	-17%	·	·	·	10%	·
COc1cc(NC(=O)COc2ccccc2Cl)ccc1NC(=O)c1cccs1	-16%	?	?	1.1µM*	-28%	0%
CC(c1nnc(Sc2nnnn2-c2ccccc2)n1-c1ccc(F)cc1)N(C)C (centres undefined)	?	5%	5%	-3%	13µM*	-28%
CCOc1ccccc1C(=O)Nc1nccs1	-11%	?	21%	5.6µM*	·	-19%
COc1cc(NC(=O)COc2ccc(-n3ccnc3)cc2)cc(OC)c1	-11%	-10%[46.1 µM]	4%	?	-1%	?
O=C(C[n+]1cccc(C(=O)Nc2ccccc2)c1)c1ccc(Cl)cc1	-16%	·	·	·	-18%	-24%
C1CCCCCC(NCCN2CCNCC2)CCCCC1	-12%	?	?	1.3µM*	-25%	-11%
